# PubChem BioAssay (NCATS)
# The list shows a part of the results. Inconclusive results are not listed. A number with no mark means an inactive call. The call rests on the fitted dose curve; in most records, active means well fitted inhibition curve with a large enough effect; inconclusive means small, poorly fitted or top-dose-only effect, or another doubt; inactive means no such curve, though single readings can be large or run the other way.
# Target: Luciferin 4-monooxygenase (Photinus pyralis) (UniProt P08659)
# Experiment: Biochemical FLuc counterscreen for small molecule modulators of PMP22 gene expression (AID 1508640); further: % of control where 0% means no effect
# Conditions: purified P. pyralis FLuc, luminescence, 10 min; series mostly up to 57.5 µM; activity, negative = inhibition: at the top concentration
# From the text: Assay Provider: Jim Inglese Ph.D. National Center for Advancing Translational Science, National Institutes of Health, Rockville, MD CMT is a heterogeneous group of neurological disorders that affect approximately 1 in 2,500 people. In particular, the most common form of CMT, CMT1A is genetically linked to the duplication of the PMP22 gene which leads to Schwann cell overexpression, thus manifesting itself as a typical case of dose-sensitive diseases. To identify small molecule compounds that can mediate the expression of PMP22 we developed a phenotypic assay screening strategy by utilizing genome editing techniques to construct Schwann cell lines containing novel reporter technology to monitor the transcriptional or translational regulation of PMP22. For high sensitivity we use a bioluminescent reporter system embedded in the 3' UTR of the PMP22 gene (S16(c9) Pmp22-F2sN) to identify compounds that inhibit gene expression. […] We can further discriminate the effect of all transcriptionally active molecules on PMP22 translation or stability with an assay that incorporates a short NLuc peptide (HiBiT) at the C-terminus of expressed PMP22 (S16(f8) PMP22-HiBiT) allowing alpha complementation and luminescence detection of membrane-associated PMP22 protein. These assays were screened against the NCATS Sytravon Library Collection. Miniaturization of these assays to 1536-well plate format for quantitative high throughput screening (qHTS) yielded rich data sets immediately from the qHTS assay (S16(c9) Pmp22-F2sN), when compared with data from a cell viability assay (Cell TiterGlo) to identify compounds that decreased the output signals through cellular toxicity to streamline the selection process of actives for subsequent characterization using the HiBiT assay (S16(f8) PMP22-HiBiT).
# Biochemical FLuc assay PROTOCOL TABLE (format as described by Inglese J, Shamu CE and Guy RK. 2007) SEQUENCE No. (e.g., 1, 2, 3, etc.); PARAMETER (e.g., Cells, Incubation, Reagent, etc.); VALUE and DESCRIPTION. 1. Reagent. Add 3 uL substrate per well into Greiner 1536-well white/solid bottom high base, medium binding plates. 2. Compounds. Library compounds and controls added at 23nL per well, transferred by Pin Tool. 3. Incubation. Incubate plates 15 min at ambient temperature. 4. Reagent. Add 1uL FLuc enzyme solution per well of Greiner 1536-well plates. 5. Incubation. Incubate plates at room temperature for 10 min., protect from light. 6. Detector. FLuc luminescence measured using CCD-based camera (Viewlux). NOTES (numbers refer to Sequence numbers above; values are from representative experiments) 1. Dispense freshly prepared substrate (final concentration of 10 uM D-Luciferin, 10 mM Mg-Acetate, 50 mM Tris Acetate pH 7.6, 10 uM ATP, 0.01 % Tween-20, 0.05 % BSA) into 1,536-well Greiner white/solid bottom high base, medium binding plates. Protect from light. 4. Freshly prepared enzyme solution containing 10 nM P. pyralis in 50 mM Tris Acetate was filtered through a […] prior to dispensing. 6. Luminescence Read (Fluc): Clear filter; Exposure = 10 sec, Gain = High, Speed = Slow, Binning = 2X REFERENCES: 1. Inglese J, Shamu CE and Guy RK, Reporting data from high throughput screening of small molecule libraries, Nature Chemical Biology, 2007, 3(8): 438-441. doi.org/10.1038/nchembio0807-438 2. Yasgar A, Shinn P, Jadhav A, Auld DS, Michael S, Zheng W, Austin CP, Inglese J and Simeonov A, Compound Management for Quantitative High-Throughput Screening. J. Assoc. Lab. Auto., 2008, 13: 79-89. doi: 10.1016/j.jala.2007.12.004 3. […] Chemistry & Biology, 2012, 19: 1060-1072. doi.org/10.1016/j.chembiol.2012.07.015
# Chain of Luciferin 4-monooxygenase (Photinus pyralis) (P08659 whole entry, looked up): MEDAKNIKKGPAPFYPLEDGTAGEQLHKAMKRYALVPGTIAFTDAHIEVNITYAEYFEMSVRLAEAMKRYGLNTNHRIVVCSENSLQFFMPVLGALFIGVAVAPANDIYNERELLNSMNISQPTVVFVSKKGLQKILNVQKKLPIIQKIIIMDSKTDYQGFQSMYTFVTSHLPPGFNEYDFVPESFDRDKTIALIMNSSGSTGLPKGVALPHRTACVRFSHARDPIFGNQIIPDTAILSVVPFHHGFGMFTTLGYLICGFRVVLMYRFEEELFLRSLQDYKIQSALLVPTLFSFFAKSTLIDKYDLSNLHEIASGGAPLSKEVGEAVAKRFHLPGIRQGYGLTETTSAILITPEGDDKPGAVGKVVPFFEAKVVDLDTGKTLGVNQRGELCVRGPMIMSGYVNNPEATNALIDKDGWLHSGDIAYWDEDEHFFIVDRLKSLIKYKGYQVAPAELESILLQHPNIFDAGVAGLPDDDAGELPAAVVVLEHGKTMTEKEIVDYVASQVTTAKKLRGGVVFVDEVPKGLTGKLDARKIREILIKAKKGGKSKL
row,SMILES,"activity, negative = inhibition [%]"
1,COc1ccc(-c2onc(C)c2C)cc1S(=O)(=O)NCC1CCN(Cc2cccc(F)c2)CC1,-1.38
2,Cc1cc(OCC(=O)NCC2(N(C)C)CCCCC2)cc(C)c1Cl,-9.58
3,COc1ccccc1Nc1c2c(nc3ccc(NC(=O)/C=C/c4cc(OC)c(OC)c(OC)c4)cc13)CCCC2,14.3
4,CC(C)(C)c1ccc(C(=O)NCC(c2ccco2)S(=O)(=O)c2ccc(F)cc2)cc1 (centres undefined),-13.4
5,Cc1ccc(NC(=O)c2nc(S(=O)(=O)Cc3cccc(C)c3)ncc2Cl)cc1,-10.5
6,Cc1nnc(SCC(=O)NCc2ccccc2Cl)c2nn(-c3ccccc3)c(C)c12,-3.49
7,Cc1cc(F)ccc1NS(=O)(=O)c1ccc(-n2cccn2)cc1,10.4
8,O=C(c1ccc(C(F)(F)F)cc1)N1CCC(c2nc(-c3ccc(S(=O)(=O)N4CCCC4)cc3)no2)CC1,-8.99
9,O=C(CCS(=O)(=O)c1ccccc1)N(Cc1cccnc1)c1nc2c(F)cccc2s1,-3.07
10,Cc1ccc(CCNC(=O)C2CCN(c3nnc(-n4cccc4CNc4ccc(C)cc4)s3)CC2)cc1,-6.01
11,CCOC(=O)c1c(C)[nH]c(CCC(=O)NCCCN2CCN(c3cccc(Cl)c3)CC2)c1C,2.39
12,CCCn1c2ccccc2c2cnn(CC(=O)NCC3CCN(Cc4ccc(C)cc4)CC3)c(=O)c21,11.2
13,CCc1ccc(C2CC(=O)c3c([nH]c(C(=O)OCc4ccc(C)cc4)c3C)C2)cc1 (centres undefined),0.949
14,CCCCOc1ccc(CN2C(=O)C(=O)c3cc(Br)cc(C)c32)cc1OC,-19.2
15,CCOc1ccc(NC(=O)c2c(NC(=O)Cc3ccccc3)sc3c2CCC(C)C3)cc1 (centres undefined),-21.9
16,COc1ccc(CCNC(=O)c2cc(=O)c3c(C)cc(C)cc3o2)cc1OC,-17.4
17,CCOC(=O)c1ccc(NC(=O)CSc2nc3c([nH]c4ccccc43)c(=O)n2C)cc1,-12.3
18,CCCn1c(=N)c(C(=O)NCc2ccccc2)cc2c(=O)n3cccc(C)c3nc21,-4.12
19,CCOCCCNC(=O)c1c(NC(=O)c2nc(SC)ncc2Cl)sc2c1CCCC2,5.33
20,Cc1sc(C2C(C#N)=C(N)N(c3cccc(Cl)c3)C3=C2C(=O)CCC3)cc1CN1CCOCC1 (centres undefined),1.68

row,SMILES,"activity, negative = inhibition [%]"
1,O=C(c1ccc2c(c1)N(Cc1ccc(F)cc1)C(=O)c1ccccc1S2(=O)=O)N1CCN(c2ccccn2)CC1,9.29
2,CC(=O)N1CCCc2cc(S(=O)(=O)N3CCCC(C(=O)N4CCN(c5cccc(Cl)c5)CC4)C3)ccc21 (centres undefined),-3.04
3,CCC1=Nc2cc(C(=O)NCCCOC(C)C)ccc2Sc2ccc(C)cc21,7.24
4,Cc1cccc(Nc2cc(C)nc(-n3nc(C)cc3C)n2)c1,-12.2
5,COc1ccccc1-c1cc(C(F)(F)F)nc(S(=O)(=O)CCCC(=O)Nc2ccc(F)cc2F)n1,-2.16
6,O=S(=O)(c1ccc(Cl)cc1)c1nnn2c1nc(NC1CCCC1)c1sccc12,-5.21
7,CCCS(=O)(=O)c1ncc(Cl)c(C(=O)Nc2scc(-c3ccccc3)c2C(=O)OCC)n1,-3.4
8,Cc1ccc(C)n1-c1nnc(N2CCC(C(=O)NCc3ccccc3Cl)CC2)s1,3.2
9,COc1cccc(NC(=O)CSC2=Nc3ccccc3C3=NC(CC(=O)NC4CCCCC4)C(=O)N23)c1 (centres undefined),-5.76
10,Cc1ccccc1CNC(=O)CSc1nnc(C)c2c(C)n(-c3ccccc3)nc12,-2.97
11,CCOC(=O)c1c(C)[nH]c(CCC(=O)NCCCN2CCN(c3cc(C)ccc3C)CC2)c1C,-2.52
12,COc1cccc(NC(=O)N(Cc2cn(C)c3ccccc23)C2CCCCCC2)c1,0.718
13,CCC1CCCCN1CCCNC(=O)c1cc2c(Cl)nc3ccccc3c2s1 (centres undefined),-2.7
14,CCOC(=O)C1CCN(C(=O)CSc2c3c(nc4ccc(Cl)cc24)CCCC3)CC1,-10.6
15,O=C(NCCCN1CCN(c2cccc(Cl)c2)CC1)c1nnc(Cc2ccc(F)cc2Cl)o1,-10.3
16,CCOC(=O)c1ccc(N2C(=O)c3n[nH]c(C)c3C2c2ccc(O)c(OC)c2)cc1 (centres undefined),5.22
17,Cc1ccc(Cn2c(C)c3cnn(CC(=O)NCc4ccccc4)c(=O)c3c2C)cc1,-12.3
18,Cc1ccc(OCCSc2nc3ccc(NC(=O)COc4ccc(C)cc4)cc3s2)cc1,2.02
19,CCCN1C(=O)C(O)(CC(=O)c2ccc(CC)cc2)c2cc(Br)ccc21 (centres undefined),-8.85
